Test results reported in PubChem BioAssay (NCI).
About 83,000 compounds went through this panel and 20% of them were active in at least one assay; those are over-represented in the sample as a whole.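 96-well plates, one dose, 48 hours. Percent growth reported; active if below 10.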 A number with no mark means an inactive call. Calls of active or inactive are those of the source.

How the values were obtained:
Assay in all cases: NCI-60 one-dose screen, 48 h (100 = growth as untreated, 0 = no growth, -100 = all killed)
Settings in all cases: 10 µM unless noted
HCT-15 colon = test system: HCT-15 colon
HT29 colon = test system: HT29 colon
SNB-19 CNS = test system: SNB-19 CNS
U251 CNS = test system: U251 CNS
PC-3 prostate = test system: PC-3 prostate
SK-MEL-5 melanoma = test system: SK-MEL-5 melanoma
UACC-62 melanoma = test system: UACC-62 melanoma
LOX IMVI melanoma = test system: LOX IMVI melanoma
SK-MEL-28 melanoma = test system: SK-MEL-28 melanoma
SNB-75 CNS = test system: SNB-75 CNS

Row | SMILES | growth (HCT-15 colon) | growth (HT29 colon) | growth (SNB-19 CNS) | growth (U251 CNS) | growth (PC-3 prostate) | growth (SK-MEL-5 melanoma) | growth (UACC-62 melanoma) | growth (LOX IMVI melanoma) | growth (SK-MEL-28 melanoma) | growth (SNB-75 CNS)
1 | C=C1C[C@](OC)([C@H](O)C(=O)N[C@@H](OC)[C@@H]2C[C@@H](O)C(C)(C)[C@@H](C[C@@H](COC)OC)O2)O[C@H](C)[C@@H]1C | -51.3% (active) | -68.7% (active) | -10.7% (active) | -61.9% (active) | -25.5% (active) | -100% (active) | -92.5% (active) | -81.8% (active) | -100% (active) | 
2 | O=C(N/N=C\c1ccc(N(CCCl)CCCl)cc1Cl)c1cccnc1 | 79.9% |  | 89% | 65.2% | 92.9% | 72.6% | -40.4% (active) | 87.1% | 98.5% | 86.6%
3 | CC[S][Hg][Cl] | 104% |  | 106% | 99.6% | 103% | 106% | 103% | 88.1% | 111% | 93.6%
4 | CC(=O)Oc1ccccc1C(=O)NCCC[Se]C#N | -30.6% (active) | 91.1% | -70.3% (active) | -62.1% (active) | 20.6% | 35.4% | 71.3% | -49% (active) | 7.94% (active) | 
5 | Cn1cccc1C1CC(=O)N(CCC[Se]C#N)C1=O (stereo unspecified) | -56.5% (active) | 7.03% (active) | -65.2% (active) | -85.5% (active) |  | -51.9% (active) | 27% | -66.8% (active) | -6.1% (active) | 
6 | COc1ccc2nc(NC(=O)COc3cc(/C=C\c4cc(OC)c(OC)c(OC)c4)ccc3OC)sc2c1 | 15.5% | 10.3% | 31.5% | 20.4% | 30.4% | 10.8% | 33.8% |  | 43.5% | 
7 | CC[C@H](C)[C@H](NC(=O)N[C@@H](C)c1ccccc1)C(=O)N(C)[C@H](C[C@@H](OC(C)=O)c1nc(C(=O)N[C@@H](Cc2ccccc2)C[C@H](C)C(=O)OC)cs1)C(C)C | 12.3% | -24.4% (active) | 56.7% | 13.1% |  | -33.7% (active) | 11.4% | 18% | 44.6% | 
8 | O=C(N/N=C\c1ccc(N(CCCl)CCCl)cc1)c1cccc([N+](=O)[O-])c1 | 98.7% |  | 77.3% | 73.9% | 89.1% | 93.9% | 77.9% | 83.4% | 108% | 60%
9 | CC1[C@H](C)OC(=O)CC(O)CC(O)CC(O)CCC(O)C(O)C[C@]2(O)CC(O)C(C(=O)O)C(CC(OC3O[C@H](C)[C@@H](O)[C@H](N)[C@@H]3O)/C=C/C=C/C=C/C=C/CC/C=C/C=C/[C@H](C)[C@H]1O)O2 (stereo partly specified) | 109% | 107% | 109% | 92.4% |  | 97.2% | 109% | 89.7% | 110% | 
10 | CC[C@H](C)[C@H](NC(=O)C12C3C4C1C1C2C3C41NC)C(=O)N(C)[C@H](C[C@@H](OC(C)=O)c1nc(C(=O)N[C@@H](Cc2ccccc2)C[C@H](C)C(=O)OC)cs1)C(C)C (stereo partly specified) | 18.4% | 2.58% (active) | 49.6% | 11.6% | 21.2% | 3.34% (active) |  | 15.7% | 58.1% | 
11 | C1CCC2(CC1)OOCNCOO2 | 99.3% | 97.7% | 113% | 105% | 98% | 93.5% | 113% |  | 110% | 
12 | O=C(O)C(O)C(O)C1[O][Sb]([c]2ccc([N+](=O)[O-])cc2)[O]C1CO (stereo unspecified) | 95.8% | 101% | 94.9% | 101% | 100% | 103% | 91.9% | 101% | 106% | 
13 | CCCOC(=O)N[C@H]1CCc2c(Br)c(OC)c(OC)c(OC)c2-c2ccc(SC)c(=O)cc21 | 7.9% (active) | 12.2% | 23.1% | 17.6% | 21.1% | -29.9% (active) | 17.8% | 8.1% (active) | 64.7% | 
14 | Clc1cccc(NCOOC2(OOCNc3cccc(Cl)c3)CCCCCC2)c1 | 93.2% | 102% | 93.2% | 101% | 91.2% | 93.7% | 102% |  | 107% | 
15 | CNCc1cccnc1 | 108% | 85.7% | 115% | 99.6% | 89% | 106% | 108% | 98.2% | 120% | 
16 | COC(=O)C12CC(NC(=O)c3csc([C@@H](C[C@H](C(C)C)N(C)C(=O)[C@@H](NC(=O)[C@H]4CCCCN4C)C4CC4)OC(C)=O)n3)(C1)C2 | 14.1% | -8.13% (active) | 39.6% | 11.8% | 23.4% | -22.5% (active) | 58.6% | 15.7% | 60.1% | 
17 | CCCCCCCC[N+](C)(CCCCCCCC)CCCCCCCC | -75% (active) | -100% (active) | -89.6% (active) | -75% (active) | -91.3% (active) | -100% (active) | -94.5% (active) |  | -100% (active) | 
18 | CCOP(=O)(Nc1ccc2c(c1)/C(=N/NC(N)=S)c1ccccc1-2)OCC | 96.5% |  | 94.5% | 94.8% | 94.4% | 84.4% | 77.7% | 88.9% | 116% | 80.6%
19 | O=[N+]([O-])c1cc(I)cc([N+](=O)[O-])c1 | 90.2% | 109% | 113% | 107% |  | 95.2% | 103% | 91.8% | 116% | 
20 | O=C1C=C2C(=CCOC2O)O1 (stereo unspecified) | -8.81% (active) | -24.3% (active) | 84.1% | 74.8% | 33.9% | 78.7% | -14.2% (active) |  | 37.7% | 
21 | O=C(O)C(Cl)(Cl)C(F)(F)F | 104% | 103% | 105% | 108% | 102% | 103% | 105% |  | 110% | 
22 | NC(=O)C(Br)c1ccccc1 (stereo unspecified) | 58% | 86.2% | 90.6% | 86.8% | 94.3% | 82.9% | 88% | 56.8% | 97.2% | 
23 | Cc1cccc(N2CCN(C(C)C#N)CC2)c1 (stereo unspecified) | 106% | 105% | 115% | 103% |  | 105% | 111% | 94.7% | 114% | 
24 | COC(=O)CCC1=C(C)c2cc3[n-]c(cc4nc(cc5[n-]c(cc1n2)c(CCC(=O)OC)c5C)C=C4C)cc3C.[Cd+2] | 35.5% | 28.8% | 73.9% | 61% | 33.9% | -7.46% (active) | 24.1% | 44.3% | 68.8% | 
25 | OCc1ccc2c(c1)OCO2 | 104% | 96.4% | 104% | 95.8% | 94.3% | 102% |  | 95.3% | 108% | 
26 | COC(=O)[C@H](Cc1ccccc1)NC(=O)c1csc([C@@H](C[C@H](C(C)C)N(C)C(=O)[C@@H](NC(=O)[C@H]2CCCN2C)C2CC2)OC(C)=O)n1 | 18.7% | 8.98% (active) | 59.5% | 13.3% | 13.2% | 29.4% | 38.2% | 16.8% | 51.4% | 
27 | CC(C)[C@@H]1NC(=O)[C@]2(C)CSC(=N2)c2csc(n2)CNC(=O)C[C@@H](/C=C/CCS)OC1=O | 58.6% |  | 22.3% | -62.1% (active) | 17% | -81.2% (active) | -42.2% (active) | -93.1% (active) | 5.48% (active) | 29.1%
28 | CCCc1cc(O)c2c3c(c(=O)oc2c1)CN(C)CC3 | 23.2% | 10.8% | 44.4% | 16.7% |  | 42.3% | 37.8% | 30.9% | 56.4% | 
29 | COc1cc([N+](=O)[O-])c2nc(C)ccc2c1[N+](=O)[O-] | 92.9% |  | 95.2% | 90% | 93.9% | 93.6% | 86.7% | 71.5% | 103% | 109%
30 | COC(=O)[C@@H](C)C[C@H](Cc1ccccc1)NC(=O)c1csc(CC[C@H](C(C)C)N(C)C(=O)[C@@H](NC(=O)[C@H]2CCCCN2C)C(C)C)n1 | 10.9% | 3.34% (active) | 35.4% | 14.8% | 27.6% | -19.5% (active) | 40.7% | 28.6% | 63.2% | 
